AmpC no deterg = inhibitors of E. coli AmpC beta-lactamase without detergent; P00811; AmpC nitrocefin hydrolysis, absorbance 480 nm, 0.0001% Triton; Potency, µM (doses to about 57.1 µM), inactives show at the top dose activity change, negative = inhibition, actives largely listed as inhibitors; hit rate 0.52% among 330,000;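 also: plate controls were no compound for no effect and no enzyme for full effect; nearly all actives have a fitted effect of over 20% in size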
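AmpC (5.3 nM in the dispensed reagent) in 20 mM phosphate pH 7.0 with 0.01% (detergent screen) or 0.0001% Triton X-100 was preincubated with compounds for 15 min at room temperature. Nitrocefin was then added from an 800 uM solution, and hydrolysis was followed at 480 nm.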
RE007 growth inh = less growth of the S. pombe RE007 Vpr strain. S. pombe RE007 Vpr strain, BacTiter-Glo ATP luminescence, 24 h. Potency, µM (doses to about 92.2 µM), for inactives: top-dose activity change, negative = less growth, hits mostly inhibitors. hit rate 0.21% among 360,000. AID 651644; active = well fitted falling curve with a large enough effect; inconclusive = small, poorly fitted or top-dose-only effect; inactive = no such curve, though single readings can be large or run the other way; also: nearly all actives have a fitted effect of over 50% in size
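Fission yeast strain RE007, carrying one chromosomally integrated HIV-1 vpr copy, was seeded at OD 0.01 in PMG+AL medium with 23 nL pinned compound. After 24 h at 30 °C and 99% humidity, viability was read by BacTiter-Glo luminescence.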
AmpC inh detg = blocks E. coli AmpC beta-lactamase in detergent assay. P00811. AmpC hydrolysis of nitrocefin, absorbance 480 nm, 0.01% Triton. Potency, µM (highest dose often 114 µM), inactives show at the top dose activity change, negative = inhibition, hits mostly inhibitors. hit rate 0.041% among 370,000;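 also: 0% = no-compound wells and -100% = no-enzyme wells; nearly all actives have a fitted effect of over 25% in size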
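20 mM phosphate pH 7.0 + 0.01% (detergent screen) or 0.0001% Triton X-100; 5.3 nM AmpC reagent; cpd preinc 15 min RT; nitrocefin (800 uM stock) to start; A480 q20 s × 4 min; Activity was normalised to no-enzyme and no-compound control wells.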
LmPK inhibitor = inhibitors of Leishmania mexicana pyruvate kinase. Q27686. purified LmPK, Kinase-Glo ATP luminescence, 1 h. Potency, µM (series often up to 57.5 µM), without a hit: at the top dose activity change, negative = inhibition, most hits filed as inhibitors. hit rate 0.37% among 290,000
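ATP generated from ADP (0.1 mM) and PEP (0.5 mM) by 0.1 nM LmPK over 1 h at room temperature (pH 7.2 imidazole buffer) was detected by coupled luciferase luminescence. Values were normalized to uninhibited and no-enzyme wells.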
Giardia FBPA inh = blocks Giardia fructose-bisphosphate aldolase activity. Potency, µM (series often up to 59.6 µM), for inactives: at the highest dose activity, negative = inhibition, usual class: inhibitors. hit rate 0.71% among 290,000. A8B2U2. purified Giardia FBPA; also: nearly all actives have a fitted effect of over 55% in size
Target sequence (A8B2U2 whole entry, looked up): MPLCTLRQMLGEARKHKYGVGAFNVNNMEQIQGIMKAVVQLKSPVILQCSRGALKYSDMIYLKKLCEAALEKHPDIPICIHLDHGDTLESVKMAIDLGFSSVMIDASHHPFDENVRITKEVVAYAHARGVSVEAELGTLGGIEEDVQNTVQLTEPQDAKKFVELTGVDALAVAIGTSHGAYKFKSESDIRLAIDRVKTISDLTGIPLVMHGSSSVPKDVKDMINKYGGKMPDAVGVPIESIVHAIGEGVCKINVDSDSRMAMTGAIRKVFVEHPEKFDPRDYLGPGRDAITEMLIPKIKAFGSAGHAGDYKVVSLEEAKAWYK
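40 nM FBPA preincubated 10 min at RT with compound (up to 57.5 uM final), then substrate plus GAPDH/TPI/NAD/arsenate coupling and diaphorase/resazurin added. Fluorescence read after 20 min at RT, 525/598 nm.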
TbPYK inhibitor = blocks Trypanosoma brucei pyruvate kinase; Q57TT1; TbPYK enzyme, Kinase-Glo Plus ATP luminescence, 45 min; Potency, µM (titrated, usually from 76.8 µM), for inactives: top-dose activity, negative = inhibition, usual class: inhibitors; hit rate 0.12% among 410,000; also: nearly all actives have a fitted effect of over 50% in size
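Quantitative HTS: titrated library compounds versus trypanosomal pyruvate kinase in TEA buffer (pH 7.2) containing KCl, MgCl2, BSA and Tween-20. Reactions were initiated with ADP, 130 uM final. Kinase-Glo Plus luminescence was read after 45 min at RT.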
* = called active by the depositor; [ ] = remark or other dose. A selection: hits, their analogues and other compounds. The true share with any hit is near 1.4%. Unless noted, calls follow the shape of the dose curve; as a rule, active = well fitted curve in the direction sought with a large enough effect; inconclusive = small, poorly fitted or top-dose-only effect, or another doubt; inactive = no such curve, though single readings can be large; an effect the other way counts as inactive or inconclusive. Unless noted, % is scaled to controls: 0 for no effect and ±100 for the full control effect; potency is read from the fitted curve at half-maximal effect.

Screening Cc1nn(-c2ccccn2)c2c1-c1nc(N)ncc1CC2 returned AmpC no deterg -19.6%, RE007 growth inh 4.2%, AmpC inh detg -13.1%, LmPK inhibitor -0.1%, Giardia FBPA inh 15.8µM* and TbPYK inhibitor 3.5%.
`Nc1nc2ccccc2n1C(=O)c1ccc(F)cc1` gave AmpC no deterg -28.5%, RE007 growth inh -13.0%, AmpC inh detg 1.2%, LmPK inhibitor 25.1µM*, Giardia FBPA inh -13.3% and TbPYK inhibitor -9.8%.
For Nc1ccc(C(=O)N/N=C/c2cn(Cc3ccc(F)cc3)c3ccccc23)cc1 the results were AmpC no deterg -39.9%, RE007 growth inh -3.9%, AmpC inh detg -12.6%, LmPK inhibitor 4.5%, Giardia FBPA inh 4.0% and TbPYK inhibitor 1.1%.
`O=C(O)/C=C/C(=O)c1ccc2c(c1)CCc1ccccc1-2` gave AmpC no deterg -33.9%, RE007 growth inh inconclusive, AmpC inh detg -6.3% and TbPYK inhibitor 35.5µM*.
COc1cc(OC)c(NS(=O)(=O)c2c(C)nc3sc(C)cn3c2=O)cc1Cl was read as AmpC inh detg -6.7% and TbPYK inhibitor -2.9%.
`O=C(O)c1ccc(N=Nc2c(O)[nH]c3ccccc23)cc1` gave AmpC no deterg 1.9%, RE007 growth inh inconclusive, AmpC inh detg -10.1%, LmPK inhibitor 14.1µM*, Giardia FBPA inh -5.2% and TbPYK inhibitor -27.7%.
Screening C=CCc1c(C)nc(-c2ccccc2)nc1Nc1ccc(O)cc1 returned AmpC no deterg -47.4%, RE007 growth inh -5.6%, AmpC inh detg inconclusive, LmPK inhibitor 2.8%, Giardia FBPA inh -2.2% and TbPYK inhibitor 5.6%.
O=C(C1CCN(C2CC(=O)N(c3cccc(Cl)c3)C2=O)CC1)N1CCCC1 (stereo not drawn) was read as AmpC no deterg 16.8%, RE007 growth inh 12.6µM*, AmpC inh detg inconclusive, LmPK inhibitor -0.8%, Giardia FBPA inh -2.7% and TbPYK inhibitor 4.1%.
`Cc1nnc(N2CCN(C(=O)Nc3cc(F)ccc3F)CC2)c2nn(-c3ccc(Cl)cc3)c(C)c12` gave AmpC inh detg -6.0% and TbPYK inhibitor 1.8%.
For COc1cc(/C=N/N(C)c2ccccc2)cc(Cl)c1O the results were AmpC no deterg -19.5%, RE007 growth inh 28.2µM*, AmpC inh detg inconclusive, LmPK inhibitor -1.6%, Giardia FBPA inh -13.4% and TbPYK inhibitor 3.9%.
`O=C(CNC(=O)c1ccccc1O)N/N=C/c1cc(Br)ccc1OC(=O)/C=C/c1ccco1` gave AmpC no deterg 3.16µM*, RE007 growth inh -17.3%, AmpC inh detg -13.8%, LmPK inhibitor 26.2%, Giardia FBPA inh 0.8% and TbPYK inhibitor -3.0%.
`Nc1c(C(=O)O)ccc2c1C(=O)c1ccccc1C2=O` gave AmpC no deterg -28.8%, RE007 growth inh inconclusive, AmpC inh detg 0.0%, LmPK inhibitor -23.3%, Giardia FBPA inh 1.1% and TbPYK inhibitor -5.3%.
`COc1ccc(-c2c(C)c3ccc(O)c(CN4CCC(C)CC4)c3oc2=O)cc1OC` gave AmpC inh detg 20.5% and TbPYK inhibitor 0.5%.
C=CCN(C(=O)Nc1ccc(Cl)cc1)C1CC(=O)N(c2ccc(OC)cc2)C1=O (stereo not drawn) was read as AmpC no deterg -15.8%, RE007 growth inh -7.8%, AmpC inh detg inconclusive, LmPK inhibitor 2.0%, Giardia FBPA inh -0.9% and TbPYK inhibitor 1.5%.
`COc1ccc(C(=O)Nc2ccc(C)cn2)c(OC)c1` gave AmpC no deterg 3.5%, RE007 growth inh inconclusive, AmpC inh detg inconclusive, LmPK inhibitor 14.1µM*, Giardia FBPA inh -13.5% and TbPYK inhibitor -17.8%.
For COc1ccc(C(=O)O/N=C(\N)c2ccccn2)cc1 the results were AmpC no deterg -23.7%, RE007 growth inh inconclusive, AmpC inh detg inconclusive, LmPK inhibitor 12.6µM*, Giardia FBPA inh 5.1% and TbPYK inhibitor 10µM*.

From PubChem
